Measured values published in the supplement of paper PMC10498489.
Among all 2,300 compounds or so, about 330 (14%) showed activity.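 How the source made its calls: active = median modified Z-score above 1.96; inactive = 1.96 or below.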 Only a sample is shown.

system: HepG2 Srxn1-GFP reporter cells (+30 nM CDDO-Me); assay: Srxn1-GFP intensity median modified Z-score relative to plate median; higher = stronger NRF2 / oxidative stress reporter activation, active = hit call of the paper; settings: 10 µM; exposure time: 24h
How it was run: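 The modified Z-score of GFP intensity was computed per plate, and the median over replicates is reported. HepG2 Srxn1-GFP BAC reporter cells in three replicate plates were treated for 24 h with compound at 10 μM plus an NRF2 activator at 30 nM (≤0.1% DMSO). Per-cell cytoplasmic GFP came from confocal images, excluding those with under 100 cells, and scaling used 1.4826 × median absolute deviation.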

SMILES | Srxn1-GFP intensity median modified Z-score
OCc1c[nH]c2ccccc12 [euspeclibcmpd1454] | 0.00439 (inactive)
CCCN(Cc1nnc(-c2cccs2)o1)C(=O)CSc1nnc(-c2cccs2)n1C1CC1 | 0.54 (inactive)
Oc1cccc2[nH]ccc12 [euspeclibcmpd2031] | -0.358 (inactive)
CC(C)C(=O)C1C(=O)O[C@@H](c2ccoc2)[C@]2(C)C(O)[C@@H](O)[C@@]34OC5(C)OC67CC(C)(C(O)[C@]6(O)[C@@H](O)[C@]3(O5)C12)[C@H](CC(=O)O)[C@]74C (stereo partly specified) [euspeclibcmpd1385] | -0.12 (inactive)
Cc1cc(/C=C/c2ccc3cc(N(C)C)ccc3[n+]2C)c(C)n1-c1ccccc1 [euspeclibcmpd260] | 28.6 (active)
CON=C(C(=O)NC1C(=O)N2C(C(=O)O)=C(C[N+]3(C)CCCC3)CSC12)c1csc(=N)[nH]1 (stereo unspecified) [euspeclibcmpd504] | 35.8 (active)
O=C(O)[C@]1(O)C[C@@H](O)[C@@H](O)[C@H](O)C1 [euspeclibcmpd1500] | -0.119 (inactive)
CN(C)c1ccc2nc3ccc(N(C)C)cc3[s+]c2c1 [euspeclibcmpd789] | 9.06 (active)
CCN(CC)C(=O)C(C#N)=Cc1cc(O)c(O)c([N+](=O)[O-])c1 [euspeclibcmpd861] | -0.942 (inactive)
CN(C)C(N)=NC(=N)N [euspeclibcmpd874] | -0.199 (inactive)
CN(C)c1ccc(C(=C2C=CC(=[N+](C)C)C=C2)c2ccc(N(C)C)cc2)cc1 [euspeclibcmpd139] | 8.6 (active)
CC(C)=CC1C(C(=O)O)C1(C)C (stereo unspecified) [euspeclibcmpd2019] | 0.889 (inactive)
COC(=O)/C=C/C(=O)OC [euspeclibcmpd923] | 6.34 (active)
COC(=O)N=c1[nH]c2ccc(C(=O)c3ccc(F)cc3)cc2[nH]1 [euspeclibcmpd2318] | 8.09 (active)
COc1ccc(-c2oc3cc(OC)c(OC)c(OC)c3c(=O)c2OC)cc1OC [euspeclibcmpd1579] | 0.934 (inactive)
Cc1nc2n(c(=O)c1CCN1CCC(c3noc4cc(F)ccc34)CC1)CCCC2 [euspeclibcmpd909] | 0.484 (inactive)
O=C(O)c1ccc[nH]c1=Nc1cccc(C(F)(F)F)c1 [euspeclibcmpd1074] | -0.299 (inactive)
C[C@H]1[C@H](C)CC[C@]2(C(=O)O)CC[C@]3(C)C(=CCC4[C@@]5(C)C[C@@H](O)[C@H](O)[C@@](C)(CO)C5[C@H](O)C[C@]43C)[C@H]12 (stereo partly drawn) [euspeclibcmpd1692] | -0.252 (inactive)
COC1(C)CCC2OC2(C)CCC2C1CC2(C)C (stereo unspecified) [euspeclibcmpd2008] | -0.165 (inactive)
CN(C)CC/C=C1/c2ccccc2COc2ccccc21 [euspeclibcmpd104] | 1.4 (inactive)
CN[C@@H]1[C@H](O)[C@H](NC)[C@H]2O[C@@]3(O)C(=O)C[C@@H](C)O[C@H]3O[C@@H]2[C@H]1O [euspeclibcmpd268] | -0.125 (inactive)

SMILES | Srxn1-GFP intensity median modified Z-score
CS(=O)(=O)c1ccc(N)cc1 | 0.342 (inactive)
CC1CN(C)CCN1C(=O)c1ccc(CCNS(C)(=O)=O)s1 (stereo unspecified) | 1.16 (inactive)
N=C(N)N=C(N)NCCc1ccccc1 [euspeclibcmpd898] | 4.79 (active)
COc1[nH]cnc(=NS(=O)(=O)c2ccc(N)cc2)c1OC [euspeclibcmpd917] | -0.467 (inactive)
N=c1[nH]cnc2c1ncn2C1O[C@H](COP(=O)(O)O)[C@@H](O)[C@H]1O (stereo partly specified) [euspeclibcmpd330] | -0.321 (inactive)
CC(C)(Oc1ccc(Cl)cc1)C(=O)O [euspeclibcmpd1029] | -0.706 (inactive)
CC(=O)Oc1ccc2c(C)cc(=O)oc2c1 [euspeclibcmpd2400] | -0.419 (inactive)
CCOC(=O)OC(C)OC1=C(C(=O)N=c2cccc[nH]2)N(C)S(=O)(=O)c2ccccc21 (stereo unspecified) [euspeclibcmpd1195] | 0.103 (inactive)
CC[C@H]1OC(=O)C(C)[C@@H](O[C@H]2C[C@@](C)(OC)[C@@H](O)[C@H](C)O2)[C@H](C)[C@@H](O[C@@H]2O[C@H](C)C[C@H](N(C)C)[C@H]2O)[C@](C)(O)CC(C)C(=O)C(C)[C@@H](O)[C@]1(C)O (stereo partly specified) [euspeclibcmpd2296] | -0.138 (inactive)
S=c1ccss1 [euspeclibcmpd2055] | 7.86 (active)
CCOC(=O)C(CCc1ccccc1)NC(C)C(=O)N1CCCC1C(=O)O (stereo unspecified) [euspeclibcmpd421] | 0.166 (inactive)
Clc1ccc(Cn2c(CN3CCCC3)nc3ccccc32)cc1 [euspeclibcmpd1234] | -0.0615 (inactive)
CC(=O)OC=C1CSC2C(NC(=O)CSc3ccncc3)C(=O)N2C1C(=O)O (stereo unspecified) [euspeclibcmpd2110] | 0.0966 (inactive)
COc1ccc(-c2coc3cc(O)ccc3c2=O)c(OC)c1 [euspeclibcmpd1838] | 1.83 (inactive)
CCCCCCCCCCCCCCC(C(=O)OC)C(O)(CC(=O)OC)C(=O)OC (stereo unspecified) [euspeclibcmpd2214] | -0.435 (inactive)
Nc1ccc(S(=O)(=O)N=c2cnc3ccccc3[nH]2)cc1 [euspeclibcmpd2157] | 0.000648 (inactive)
Cn1cnc([N+](=O)[O-])c1Sc1ncnc2[nH]cnc12 [euspeclibcmpd29] | 2.86 (active)
COc1cc(O)c2c(=O)c(OC)c(-c3ccc(OC)c(OC)c3)oc2c1 [euspeclibcmpd1656] | -0.275 (inactive)
NC(Cc1cc(I)c(Oc2ccc(O)c(I)c2)c(I)c1)C(=O)O (stereo unspecified) [euspeclibcmpd346] | -0.0135 (inactive)
O=c1c(-c2ccc(Br)cc2)coc2cc(O)ccc12 | 0.373 (inactive)
